Data published in PubChem BioAssay (NCATS).
Results filed as inconclusive are left out. Active and inactive are the calls of the source. Unless noted, the call rests on the fitted dose curve; in most records, active means well fitted curve in either direction with a large enough effect (not every such curve was filed as active); inconclusive means small, poorly fitted or top-dose-only effect, or another doubt; inactive means flat fitted curve, though single readings scatter.

Legend:
[1] = biological target: Lysosomal acid glucosylceramidase (Homo sapiens) (UniProt P04062); assay: Glucocerebrosidase-p2 (AID 348; in the data active means potency below about 10 µM; further: potency means the concentration at half of the fitted maximal effect); details: purified GBA, blue fluorogenic substrate, 40 min
Method in brief: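 Normal human glucocerebrosidase (0.2 nM) with blue fluorogenic substrate (80 uM final) in citrate/phosphate pH 5.9 with 10mM sodium taurocholate, 0.01% tween-20; 40 min RT, NaOH/glycine stop; fluorescence Ex 365/Em 440; AC50 from a titration from 0.6 nM upwards.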

[2] = AP1 Signaling Pathway (AID 357); details: ME-180 AP-1-bla reporter, EGF-induced, beta-lactamase ratio, 5 h; at 7.69 µM (top of the series) unless noted;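 further: ME-180 reporter cells stimulated with EGF at its EC50 level; on the % scale 0 is the no-effect control and ±100 the full control effect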
Method in brief: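 Cells are seeded overnight, exposed to compound titrations and an EC50 level of EGF for 5 hours at 37 °C, then loaded with CCF4 dye for 2.5 hours. Beta-lactamase activity under the AP-1 element is read as a blue/green ratio.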

[3] = biological target: Glucocorticoid receptor (Homo sapiens) (UniProt P04150); assay: GR-GFP Redistribution (AID 450;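 active means compounds whose dose series gives a full or clear partial fitted curve of increased nuclear translocation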; further: potency means the concentration at half of the fitted maximal effect); details: U2OS GR-GFP nuclear translocation, laser cytometry, 2 h
[4] = biological target: Mitogen-activated protein kinase 10 (Mus musculus) (UniProt Q61831); assay: JNK3 AlphaScreen Assay (AID 530); details: JNK3 lysate, c-Jun phosphorylation; series mostly up to 11.4 µM;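 further: kinase came from lysate of stimulated human HepG2 cells; signal reports phosphorylation of biotinylated GST-cJun 1-79 at Ser73 with 10 µM ATP; on the % scale 0 is the no-effect control and ±100 the full control effect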
Method in brief: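 qHTS titrations with 15 min compound pre-incubation before adding ATP (10 uM final). Read-out: AlphaScreen of Ser73-phosphorylated biotin-GST-cJun using HepG2 lysate JNK3 activated by IL-1β and TNFα.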

[5] = biological target: 3',5'-cyclic-AMP phosphodiesterase 4B (Homo sapiens) (UniProt Q07343); assay: qHTS Assay for Inhibitors of PDE-IV (AID 607; active means well fitted activation curve with a large enough effect in the main read-out, with a control signal flat, not every such curve was filed as active; further: % of control where 0% means no effect); details: HEK293 ACTOne CNG channel cells, membrane potential fluorescence; series mostly up to 22.9 µM
Method in brief: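 HEK293 ACTOne cells with CNG channel (1000/well), endogenous PDE4; membrane potential dye, compounds up to 22.9 uM final. Fluorescence Ex 535/Em 590; RO 20-1724 (100 uM final) as reference.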

[6] = biological target: Cytochrome P450 2C9 (Homo sapiens) (UniProt P11712); assay: qHTS Assay for Inhibitors and Substrates of Cytochrome P450 2C9 (AID 883; active means well fitted curve in the direction sought with a large enough effect; an effect the other way counts as inactive or inconclusive; further: potency means the concentration at half of the fitted maximal effect; nearly all actives have a fitted effect of over 60% in size); details: recombinant CYP2C9, luciferin-H luminescence, 60 min; series mostly up to 11.4 µM
Method in brief: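 Luminescent read-out of deoxyluciferin hydroxylation, normalized to 57uM sulphaphenazole (AC100). Reaction: 10nM enzyme, 100uM Luciferin-H (equal to KM), 25mM KPO4, 10 min compound preincubation, then 60 min with NADPH regeneration, both at 37C.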

[7] = biological target: Cytochrome P450 3A4 (Homo sapiens) (UniProt P08684); assay: qHTS Assay for Activators of Cytochrome P450 3A4 (AID 885; active means well fitted curve in the direction sought with a large enough effect; an effect the other way counts as inactive or inconclusive; further: nearly all actives have a fitted effect of over 65% in size); details: recombinant CYP3A4, Luciferin-PPXE luminescence, 60 min; series mostly up to 11.4 µM
Method in brief: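 Human CYP3A4 dealkylates Luciferin-PPXE to luciferin, which luciferase detection converts to light. Substrate was at its KM (25uM), buffer 200mM KPO4, reaction 60 min at RT.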

[8] = biological target: Cytochrome P450 2C19 (Homo sapiens) (UniProt P33261); assay: qHTS Assay for Inhibitors and Substrates of Cytochrome P450 2C19 (AID 899; active means well fitted curve in the direction sought with a large enough effect; an effect the other way counts as inactive or inconclusive; further: potency means the concentration at half of the fitted maximal effect; nearly all actives have a fitted effect of over 60% in size); details: recombinant CYP2C19, luciferin-H EGE luminescence; series mostly up to 11.4 µM
Method in brief: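 Luminescence readout of luciferin formed from 10uM Luciferin-H EGE (KM level) by 5 nM CYP2C19 in 50mM KPO4. 60 min NADPH-driven reaction at 37C after 10 min compound preincubation; data scaled to 57uM ketoconazole inhibition.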

[9] = Stat Signaling Pathway (AID 446); details: ME-180 (cervical carcinoma) SIE beta-lactamase reporter, IL-6 stimulated, 5 h; at 7.69 µM (top of the series) unless noted;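 further: ME-180 cervical cancer cells given 40 pM IL-6 alongside compound; SIE-controlled beta-lactamase reporter measured as 460/530 nm FRET emission ratio; on the % scale 0 is the no-effect control and ±100 the full control effect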
Method in brief: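 Normalization used AC90 stimulation (300 pM IL-6) and AC90 inhibition (125 nM pan-JAK inhibitor at 40 pM IL-6). The underlying signal is SIE-driven beta-lactamase in ME-180 cells after 5 h IL-6 exposure with compound.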

[10] = biological target: Glucocorticoid receptor (Homo sapiens) (UniProt P04150); assay: GR-EFC Redistribution (AID 451; calls by dose curve; further: potency means the concentration at half of the fitted maximal effect); details: CHO-K1 GR-EFC translocation, beta-gal luminescence, 2 h
Method in brief: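 Translocation of GR-ED fusion to nuclear EA restores b-gal, read by luminescence after 1 h room-temperature detection. Engineered CHO-K1 biosensor cells, 1,000/well, exposed 2 h at 37 C to titrations up to 46 uM final.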

[11] = biological target: Cytochrome P450 3A4 (Homo sapiens) (UniProt P08684); assay: qHTS Assay for Inhibitors and Substrates of Cytochrome P450 3A4 (AID 884; active means well fitted curve in the direction sought with a large enough effect; an effect the other way counts as inactive or inconclusive; further: potency means the concentration at half of the fitted maximal effect; nearly all actives have a fitted effect of over 50% in size); details: recombinant CYP3A4, Luciferin-PPXE luminescence; series mostly up to 57.1 µM
Method in brief: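 Luminescent readout of luciferin produced by CYP3A4 (20 nM) dealkylation of Luciferin-PPXE, 25 uM (its KM). NADPH-driven reaction ran 60 min at RT after 10 min compound preincubation; data scaled to 57 uM ketoconazole as 100% inhibition.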

Cytochrome P450 2C19 (Homo sapiens), sequence (P33261 whole entry, looked up): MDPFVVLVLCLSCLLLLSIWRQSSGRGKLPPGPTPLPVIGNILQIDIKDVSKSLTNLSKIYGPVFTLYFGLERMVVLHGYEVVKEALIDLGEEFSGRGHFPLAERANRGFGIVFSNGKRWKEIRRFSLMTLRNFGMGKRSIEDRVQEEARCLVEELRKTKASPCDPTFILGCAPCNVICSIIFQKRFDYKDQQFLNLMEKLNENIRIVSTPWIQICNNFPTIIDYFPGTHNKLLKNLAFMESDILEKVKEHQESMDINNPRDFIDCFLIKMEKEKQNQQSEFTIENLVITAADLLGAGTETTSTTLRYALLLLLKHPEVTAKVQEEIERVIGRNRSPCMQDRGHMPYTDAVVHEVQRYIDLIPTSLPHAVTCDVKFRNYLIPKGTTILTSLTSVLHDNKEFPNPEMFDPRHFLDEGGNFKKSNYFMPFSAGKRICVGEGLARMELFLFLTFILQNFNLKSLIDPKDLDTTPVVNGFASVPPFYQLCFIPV
Lysosomal acid glucosylceramidase (Homo sapiens), sequence (P04062 whole entry, looked up): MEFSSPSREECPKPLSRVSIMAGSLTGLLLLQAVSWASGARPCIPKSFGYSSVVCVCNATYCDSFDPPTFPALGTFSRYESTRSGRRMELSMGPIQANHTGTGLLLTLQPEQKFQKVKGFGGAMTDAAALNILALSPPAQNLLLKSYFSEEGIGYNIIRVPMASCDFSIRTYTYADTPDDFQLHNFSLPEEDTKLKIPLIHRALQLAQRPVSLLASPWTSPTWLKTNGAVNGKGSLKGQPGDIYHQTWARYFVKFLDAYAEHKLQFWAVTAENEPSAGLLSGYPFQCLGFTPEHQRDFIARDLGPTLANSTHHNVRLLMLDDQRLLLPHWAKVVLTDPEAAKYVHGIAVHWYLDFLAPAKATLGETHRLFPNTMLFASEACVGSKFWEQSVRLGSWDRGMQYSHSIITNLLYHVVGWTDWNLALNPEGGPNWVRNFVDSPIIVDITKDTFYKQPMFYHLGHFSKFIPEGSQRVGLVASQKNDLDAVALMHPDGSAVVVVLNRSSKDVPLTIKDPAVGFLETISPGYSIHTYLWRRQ
Glucocorticoid receptor (Homo sapiens), sequence (P04150 whole entry, looked up, the tested form may be a part): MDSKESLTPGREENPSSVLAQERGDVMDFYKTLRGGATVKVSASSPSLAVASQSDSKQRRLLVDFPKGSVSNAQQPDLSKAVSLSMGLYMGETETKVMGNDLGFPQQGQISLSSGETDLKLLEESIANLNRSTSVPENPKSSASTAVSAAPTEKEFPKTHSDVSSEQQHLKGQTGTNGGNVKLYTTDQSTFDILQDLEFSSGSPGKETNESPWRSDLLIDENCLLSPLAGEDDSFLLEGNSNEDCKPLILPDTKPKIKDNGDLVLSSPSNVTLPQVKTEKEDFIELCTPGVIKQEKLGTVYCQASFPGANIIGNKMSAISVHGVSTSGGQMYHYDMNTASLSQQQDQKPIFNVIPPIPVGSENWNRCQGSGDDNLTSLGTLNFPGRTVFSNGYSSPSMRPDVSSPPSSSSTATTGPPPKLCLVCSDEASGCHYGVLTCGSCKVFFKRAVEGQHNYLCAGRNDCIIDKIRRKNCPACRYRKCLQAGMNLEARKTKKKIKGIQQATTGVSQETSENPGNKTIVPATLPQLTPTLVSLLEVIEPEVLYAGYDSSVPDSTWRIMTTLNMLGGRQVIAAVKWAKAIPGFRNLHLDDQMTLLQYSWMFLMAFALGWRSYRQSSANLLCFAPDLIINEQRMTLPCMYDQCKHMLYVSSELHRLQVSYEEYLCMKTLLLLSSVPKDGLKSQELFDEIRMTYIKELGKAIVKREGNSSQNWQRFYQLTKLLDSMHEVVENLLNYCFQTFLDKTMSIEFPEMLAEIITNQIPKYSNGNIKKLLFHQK
Cytochrome P450 3A4 (Homo sapiens), sequence (P08684 whole entry, looked up): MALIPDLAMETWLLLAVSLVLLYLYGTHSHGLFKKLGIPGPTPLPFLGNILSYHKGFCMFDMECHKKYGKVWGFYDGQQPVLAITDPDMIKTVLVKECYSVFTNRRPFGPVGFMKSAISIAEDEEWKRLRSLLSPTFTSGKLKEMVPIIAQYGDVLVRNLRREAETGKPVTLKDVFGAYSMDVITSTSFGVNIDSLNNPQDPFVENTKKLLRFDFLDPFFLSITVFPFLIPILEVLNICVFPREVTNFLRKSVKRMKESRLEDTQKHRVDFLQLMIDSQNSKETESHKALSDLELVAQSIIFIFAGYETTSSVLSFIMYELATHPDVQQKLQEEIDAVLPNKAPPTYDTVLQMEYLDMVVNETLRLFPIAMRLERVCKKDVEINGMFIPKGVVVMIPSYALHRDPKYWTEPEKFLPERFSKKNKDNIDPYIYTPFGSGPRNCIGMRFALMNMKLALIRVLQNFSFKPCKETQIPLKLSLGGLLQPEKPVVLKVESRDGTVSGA
3',5'-cyclic-AMP phosphodiesterase 4B (Homo sapiens), sequence (Q07343 whole entry, looked up): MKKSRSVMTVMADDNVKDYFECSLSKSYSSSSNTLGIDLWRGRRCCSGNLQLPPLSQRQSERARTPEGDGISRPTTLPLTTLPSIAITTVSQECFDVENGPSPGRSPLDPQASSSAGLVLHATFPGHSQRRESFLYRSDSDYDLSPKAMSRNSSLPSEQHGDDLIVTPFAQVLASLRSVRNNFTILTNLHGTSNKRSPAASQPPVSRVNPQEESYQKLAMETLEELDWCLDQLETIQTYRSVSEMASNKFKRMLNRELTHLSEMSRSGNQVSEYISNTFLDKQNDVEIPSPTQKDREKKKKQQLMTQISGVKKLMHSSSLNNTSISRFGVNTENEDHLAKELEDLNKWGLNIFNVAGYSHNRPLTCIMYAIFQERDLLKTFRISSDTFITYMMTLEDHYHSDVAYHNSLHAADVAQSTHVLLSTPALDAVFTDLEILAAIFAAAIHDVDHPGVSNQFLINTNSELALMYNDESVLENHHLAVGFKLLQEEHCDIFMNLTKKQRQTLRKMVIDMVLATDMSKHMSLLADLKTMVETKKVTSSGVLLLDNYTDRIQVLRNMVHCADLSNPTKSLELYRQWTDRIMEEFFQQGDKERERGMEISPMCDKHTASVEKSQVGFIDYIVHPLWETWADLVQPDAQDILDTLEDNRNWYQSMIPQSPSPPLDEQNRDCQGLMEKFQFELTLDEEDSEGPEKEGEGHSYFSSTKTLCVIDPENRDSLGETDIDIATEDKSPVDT
Cytochrome P450 2C9 (Homo sapiens), sequence (P11712 whole entry, looked up): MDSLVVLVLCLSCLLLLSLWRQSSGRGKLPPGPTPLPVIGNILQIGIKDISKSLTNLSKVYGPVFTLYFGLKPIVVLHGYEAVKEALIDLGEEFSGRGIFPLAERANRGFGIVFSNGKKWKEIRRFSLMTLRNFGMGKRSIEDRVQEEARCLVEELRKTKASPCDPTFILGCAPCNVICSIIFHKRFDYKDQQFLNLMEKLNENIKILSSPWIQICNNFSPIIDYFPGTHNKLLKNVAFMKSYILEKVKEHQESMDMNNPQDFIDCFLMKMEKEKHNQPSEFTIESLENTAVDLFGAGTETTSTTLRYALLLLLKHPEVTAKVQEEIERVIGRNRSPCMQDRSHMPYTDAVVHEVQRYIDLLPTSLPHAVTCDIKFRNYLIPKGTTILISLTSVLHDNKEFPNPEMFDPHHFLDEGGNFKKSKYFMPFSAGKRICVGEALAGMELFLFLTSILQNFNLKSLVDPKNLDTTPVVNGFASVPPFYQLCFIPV

O=C(c1ccc([N+](=O)[O-])cc1)[C@@H](Br)[C@@H](Br)c1ccnc2ccccc12
inactive: Potency [1] > 11.4 µM | activity change, negative = inhibition [2] -11.4% | Potency [3] > 46 µM | Potency [4] | Potency [5] | Potency [7]
active: Potency [6] 3.16 µM | Potency [8] 1.26 µM

C[C@@]12C[C@H](O)[C@@H]3[C@H](CCC4=CC(=O)CC[C@]43C)[C@H]1CC[C@@H]2c1csc(-c2ccccc2)n1
inactive: Potency [1] > 11.4 µM | activity change, negative = inhibition [2] -1.5% | activity, negative = inhibition [9] -6.13% | Potency [3] > 46 µM | Potency [10] > 9.22 µM | Potency [4] | Potency [5]

COc1ccc(C(=O)N/N=C2/C(=O)c3c(C)cc(C)cc3CC2(C)C)cc1
active: Potency [11] 3.16 µM | Potency [8] 3.98 µM
inactive: Potency [1] > 11.4 µM | activity change, negative = inhibition [2] -13.7% | activity, negative = inhibition [9] 6.46% | Potency [3] > 46 µM | Potency [10] > 9.22 µM | Potency [4] | Potency [5] | Potency [7]

CN1CCC[C@H](C(=O)OCC(=O)[C@]2(O)CC[C@@H]3[C@H]4CCC5=CC(=O)CC[C@@]5(C)[C@H]4[C@@H](O)C[C@]32C)C1
inactive: Potency [1] > 11.4 µM | activity change, negative = inhibition [2] 11% | activity, negative = inhibition [9] -2.61% | Potency [10] > 9.22 µM | Potency [4] | Potency [5]

COC(=O)c1ccc(CCc2cc(O)ccc2O)cc1
inactive: Potency [1] > 11.4 µM | activity change, negative = inhibition [2] -7.43% | activity, negative = inhibition [9] -16.8% | Potency [3] > 46 µM | Potency [10] > 9.22 µM | Potency [4] | Potency [5] | Potency [7]
active: Potency [8] 3.16 µM

O=C(CCN1CCCCC1)c1csc2ccccc12
inactive: Potency [1] > 11.4 µM | activity change, negative = inhibition [2] -4.73% | activity, negative = inhibition [9] -9.72% | Potency [3] > 46 µM | Potency [10] > 9.22 µM | Potency [4] | Potency [5]
